Test results as given in article PMC4552634, “A New Set of Chemical Starting Points with Plasmodium falciparum Transmission-Blocking Potential for Antimalarial Drug Discovery” (PLoS ONE, 2015).
About 3,200 (25%) of roughly 13,000 compounds showed an effect of 50% or more. Some of the results follow.

system: P. falciparum stage V gametocytes; design: BacTiter-Glo ATP luminescence viability of purified stage V gametocytes in 384-well plates, per cent inhibition versus DMSO; conditions: 48 h, 5 µM; inhibitor

| Structure (SMILES) | % Inhibition [%] |
| --- | --- |
| COc1cccc(Nc2nc(Nc3cccc(C#N)c3)cc(-c3ccncc3)n2)c1 [TCMDC-133447] | 6.387 |
| COc1ccc(Nc2nccc(-c3ccc(NC(=O)c4cc5cc(F)ccc5[nH]4)cc3)n2)cc1 [TCMDC-133306] | 23.43 |
| COc1c(C2CCN(CCCCNC(=O)c3ccc(-c4ccc(Cl)cc4)cn3)CC2)ccc2c1CCCC2 [TCMDC-134687] | 70.09 |
| C=CCc1c(C(=O)NCC23CC4CC(CC(C4)C2)C3)[nH]c2ccccc2c1=O [TCMDC-136371] | -9.366 |
| N#Cc1ccc(-c2ccc(C(=O)NCCCCN3CCC(c4ccc5c(c4OCc4ccccn4)CCCC5)CC3)cc2)cc1 [TCMDC-138737] | 66.39 |
| C=C(C)COc1ccc(-c2n[nH]c(C(F)(F)F)c2-c2ccccc2OC)c(O)c1 [TCMDC-124477] | 8.317 |
| CCOc1cccc(C2c3c(oc4ccccc4c3=O)C(=O)N2CCN(CC)CC)c1 (stereo not drawn) [TCMDC-124476] | -6.195 |
| CN1CCN(c2cccc(NC(=O)c3ccc(-c4ccc(C#N)cc4)cc3)c2)CC1 [TCMDC-138669] | -26.05 |
| NC1CCN(CCNCc2cccc(-c3ccc(-c4nc5ccc(C(F)(F)F)cc5[nH]4)cc3)c2)C1 (centres unmarked) [TCMDC-133841] | 98.1 |
| CCCC/C=C(\Cl)c1ccc(O)c2c1C[C@H]1C[C@H]3[C@H](N(C)C)C(=O)C(C(N)=O)=C(O)[C@@]3(O)C(=O)C1=C2O [TCMDC-138656] | 85.94 |
| O=c1c(Br)c(C(F)(F)F)[nH]c2ccc(Oc3ccccc3)cc12 [TCMDC-135798] | -15.2 |
| O=C(Nc1ccc(-c2ccccc2)cc1)Nc1ccc2c(c1)CCNCC2 [TCMDC-133729] | 60.87 |
| O=C(NCCCCN1CCC(c2cccc3ccccc23)CC1)c1ccc(NC(=O)c2ccc(Cl)cc2)cc1 [TCMDC-138340] | -11.24 |
| Cc1cc(C(=O)CN2C(=O)NC3(CCOc4ccccc43)C2=O)c(C)n1Cc1ccco1 (centres unmarked) [TCMDC-125252] | 14.93 |
| O=C(NCCCCN1CCCC2c3cccc(O)c3CCC21)c1ccc(-c2ccccc2)cc1 (centres unmarked) [TCMDC-139080] | 37.51 |
| CN1CCN(Cc2ccc(-c3ccc4c(Nc5ccc(F)cc5Cl)ccnc4c3)o2)CC1 [TCMDC-138452] | 13.09 |
| CCCCCCNC(=O)C(N)CCCC(N)C(=O)NCCCCCC (stereo not drawn) [TCMDC-131401] | 16.24 |
| OCCN1CCN(Cc2ccc(-c3cccc(-c4nc5ccccc5[nH]4)c3)cc2)CC1 [TCMDC-132540] | 6.462 |
| N#Cc1ccc(-c2ccc(C(=O)NCCCCN3CCC(c4ccc5c(c4OCC(N)=O)CCCC5)CC3)cc2)cc1 [TCMDC-138803] | 73.12 |
| O=C(NC1CCN(CCc2c[nH]c3ccc(F)cc23)CC1)c1ncc(-c2ccccc2)[nH]1 [TCMDC-131972] | 5.191 |
| O=C(Nc1ccc(Cl)cc1)Nc1cccc(-c2ccc(-c3nc4ccccc4[nH]3)cc2)c1 [TCMDC-133182] | -15.2 |
| COc1ccc(CNC2CCN(C)CC2)cc1-c1ccc(S(=O)(=O)NC2CCC2)cc1 [TCMDC-132245] | 84.43 |
| Cn1cccc1C(=O)Nc1cccc(-c2nn3ccccc3c2-c2ccnc(Nc3ccc4c(c3)OCCO4)n2)c1 [TCMDC-135663] | -4.275 |

| Structure (SMILES) | % Inhibition [%] |
| --- | --- |
| CC(C(=O)N1CCCC1)N1CCN(C(c2ccccc2)c2ccccc2)CC1 (centres unmarked) [TCMDC-123562] | 15.58 |
| COc1ccc(CN2CCC2=O)c(OC)c1 [TCMDC-132118] | 45.15 |
| N#Cc1cccc(Nc2cc(C(F)(F)F)nc(Nc3ccccc3)n2)c1 [TCMDC-133458] | 7.387 |
| COc1ccc(-n2nc(C)c3c2NC(=O)CC3c2ccccc2OCc2ccc(F)cc2)cc1 (stereo not drawn) [TCMDC-124906] | 40.61 |
| COc1ccc(NC(=O)/C=C/c2ccc(Cl)c(C(F)(F)F)c2)cc1OCCN(C(C)C)C(C)C [TCMDC-139646] | -39.1 |
| CCN(CC)c1ccc(-c2nc3ncc(Cl)cc3[nH]2)cc1 [TCMDC-125094] | 7.94 |
| N#Cc1ccc(-c2ccc(C(=O)NCCCCN3CCC(c4ccc5c(c4OCc4ccncc4)CCCC5)CC3)cc2)cc1 [TCMDC-138732] | 54.86 |
| CC(C)Oc1cc2c(cc1NS(=O)(=O)c1ccc(-c3cccs3)cc1)CCN(C)CC2 [TCMDC-141486] | 15.65 |
| O=C(Nc1ccc2c(c1)CCN2C1CCN(Cc2csc3ccccc23)C1)c1ccco1 (centres unmarked) [TCMDC-135069] | 39.32 |
| Cc1cc(NC2CCCC2)nc(Nc2ccc(F)cc2)n1 [TCMDC-133472] | 46.74 |
| CN(c1ccc(NC(=O)c2ccc(F)cc2)cc1)C1CCN(Cc2cccc(F)c2)C1 (centres unmarked) [TCMDC-135003] | -17.16 |
| CCCOc1ccc(CCCON2C(N)=NC(N)=NC2(C)C)cc1 [TCMDC-131757] | 14.14 |
| C=C(NC(=O)C1CCCCC1)C(=O)OC [TCMDC-131685] | 0.06563 |
| COc1ccc(-c2nc(NC(=O)CS(=O)(=O)c3ccc(OC)cc3)sc2C)cc1 [TCMDC-125152] | -0.7393 |
| CCCN(CCC)CCOc1ccc(C(O)(C#CC(O)(c2ccc(OCCN(CCC)CCC)cc2)c2cccc(Cl)c2)c2cccc(Cl)c2)cc1 (centres unmarked) [TCMDC-137200] | 105.4 |
| CC1(C)N=C(N)N=C(N)N1OCCCOc1ccccc1Cl [TCMDC-131739] | -0.9938 |
| COc1cc2c(cc1OC)CC(NCCCCCCNCCc1ccc(Cl)cc1)CC2 (centres unmarked) [TCMDC-132038] | 103.4 |
| NCCNS(=O)(=O)c1ccc(-c2ccnc3[nH]c(-c4ccncc4)cc23)cc1 [TCMDC-133364] | 20.68 |
| O=C(Nc1ccc2nc(-c3ccc4nc(NC(=O)C5CCCCC5)sc4c3)[nH]c2c1)C1CCCCC1 [TCMDC-125768] | -44.12 |
| O=C(NCCCCN1CCC(c2ccc3ccccc3c2O)CC1)c1ccc(-c2ccc(Cl)cc2)cc1 [TCMDC-138663] | 108.9 |
| Cc1cccc(Nc2nc(N)c3ccccc3n2)c1.Cl [TCMDC-123639] | -2.53 |
| Cc1ccc2c(Cl)c(C(=O)N3CC(C)OC(C)C3)sc2c1 (centres unmarked) [TCMDC-125624] | 35.35 |
| CC(C)(CNC(=O)C1CCN(CCOCc2ccccc2)CC1)c1nc(-c2ccc(Cl)c(O)c2)c(-c2ccncc2)[nH]1 [TCMDC-141122] | -51.1 |

| Structure (SMILES) | % Inhibition [%] |
| --- | --- |
| C[C@H](NC(=O)[C@H](CCCCNC(=O)OC(C)(C)C)NC(=O)OC(C)(C)c1ccc(-c2ccccc2)cc1)C(=O)OCc1ccccc1 [TCMDC-131396] | 15.4 |
| COc1cc(Cc2cnc(N)nc2N)ccc1Oc1ccc(N)cc1 [TCMDC-138639] | -31.17 |
| CCCC1N=C(N)N=C(N)N1c1cccc([N+](=O)[O-])c1 (stereo not drawn) [TCMDC-131299] | -55.59 |
| N#Cc1cccc(CN2CCCN(c3ccc(NC(=O)c4cccs4)cc3)CC2)c1 [TCMDC-134987] | -14.58 |
| Cc1cccc(OCC(=O)Nc2cccc(NC(=O)COc3cccc(C)c3)n2)c1 [TCMDC-123837] | 22.25 |
| CS(=O)(=O)NCCCNCc1ccc(-c2ccc(-c3nc4cc(C(F)(F)F)ccc4[nH]3)s2)cc1.O=C(O)C(F)(F)F [TCMDC-133076] | -24.74 |
| CC(=O)c1cccc2[nH]c(C(=O)NC3CCC(CCN4CCc5ccc(C#N)cc5C4)CC3)cc12 (centres unmarked) [TCMDC-139218] | 4.712 |
| COc1ccc2nccc([C@@H](O)CN3CCC(NCc4cc5cccnc5[nH]4)CC3)c2n1 [TCMDC-140769] | 87.86 |
| O=C(NCC1COc2ccccc2O1)c1cnc2c(c1)nc(-c1cnc(-c3ccccc3)[nH]1)n2CCSCc1c(F)cccc1Cl (centres unmarked) [TCMDC-139692] | 12.96 |
| NC1CCCN(Cc2cccc(-c3ccc(-c4nc5ccccc5[nH]4)s3)c2)C1.O=C(O)C(F)(F)F (centres unmarked) [TCMDC-133870] | 15.45 |
| CCC(C)c1ccc(NC(=O)Nc2ccnc3ccccc23)cc1 (centres unmarked) [TCMDC-139723] | 3.75 |
| CCCCCCOc1ccc(C(=O)NCCCC2CCCN(CCCCCNC(=O)C=Cc3ccc(Cl)c(Cl)c3)C2)cc1 (centres unmarked) [TCMDC-139581] | 50.48 |
| O=C(/C=C/c1ccc(Cl)cc1)NCCCCCN1CCCC(C(=O)Nc2cccc(Cl)c2)C1 (centres unmarked) [TCMDC-136121] | 90.21 |
| COc1ccc(CN(C)CCCc2ccc(NC(=O)c3cccc4c(=O)c5ccccc5[nH]c34)cc2)cc1OC [TCMDC-131963] | 13.74 |
| Oc1cccc(C2CCCN(Cc3cccc4cc[nH]c34)C2)c1 (centres unmarked) [TCMDC-134419] | -7.919 |
| Cc1cc(-c2nc3ccc(C(=N)N)cc3[nH]2)c(C)cc1-c1nc2ccc(C(=N)N)cc2[nH]1 [TCMDC-137798] | 92.7 |
| CC(=O)Nc1ccc(Nc2cc(C)nc(Nc3ccc(NC(C)=O)cc3)n2)cc1 [TCMDC-125764] | 22.75 |
| CN(C)S(=O)(=O)c1ccc(C(=O)N(c2nc(-c3ccccc3)cs2)C2CCCCC2)cc1 [TCMDC-123561] | -34.43 |
| O=[N+]([O-])c1cccc(CNC2CCN(Cc3ccc(Cl)c(Cl)c3)CC2)c1 [TCMDC-141200] | 48.14 |
| CCCCCCCN1CC[C@@H](CCCc2ccnc3ccc(OCCCCNC(N)=NO)cc23)[C@@H](CC)C1 [TCMDC-139839] | 107.7 |
| CN(c1ccc2c(c1)nc(Nc1cc(C(C)(C)C)on1)n2C)c1ccnc(Nc2ccc(CS(C)(=O)=O)cc2)n1 [TCMDC-141892] | -9.766 |
| CC(C)CCN(Cc1cncn1Cc1cccc(C(F)(F)F)c1)C(=O)c1cncc(-c2ccccc2)c1 [TCMDC-132458] | 37.01 |
